The supplement of paper PMC10849652
About 7,900 targets were measured; listed, in parts, are those with a hit and a random draw of the rest. About 0.6% of all pairs of compound and target were hits. A number with no mark means an inactive call.

Tests used:
Assay in all cases: log2 fold change, soluble protein after heating vs DMSO (PISA); higher = thermal stabilisation; K562 cells, 10 uM, 30 min; active = over 0.2 and 3.5 SD of the protein, either way, in both replicates (recomputed)
[1] = compound: COC1=CC=C(C=C1)CN2C=CC3=C2C=C(C=C3)C(=O)NO
How it was run: (§1)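 K562 cells at 2×10^6 cells/mL were exposed to 10 μM compound for 30 min, then aliquots were heated for 3 min across 48°C-58°C, pooled, and extracted in PBS containing 0.5% NP-40 at 4°C. The supernatant after 21,000xg for 90 min was taken as soluble protein and measured by TMTpro 16plex LC-MS/MS with channel sums equalised. Thermal stability is reported relative to control samples, with values from duplicates. Fold changes are given on a log2 scale.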

[2] = compound: CON(C)C(=O)N1N=C(c2cc(F)ccc2F)S[C@@]1(CCCN)c1ccccc1 [filanesib]
How it was run: as §1

[3] = compound: CO[C@H]1C[C@@H]2CC[C@@H](C)[C@@](O)(O2)C(=O)C(=O)N2CCCC[C@H]2C(=O)O[C@H]([C@H](C)C[C@@H]2CC[C@H](n3cnnn3)[C@H](OC)C2)CC(=O)[C@H](C)/C=C(\C)[C@@H](O)[C@@H](OC)C(=O)[C@H](C)C[C@H](C)/C=C/C=C/C=C/1C [zotarolimus]
How it was run: as §1

[4] = compound: COc1cc(C(=O)O)ccc1NC(=O)[C@@H]1N[C@@H](CC(C)(C)C)[C@](C#N)(c2ccc(Cl)cc2F)[C@H]1c1cccc(Cl)c1F [idasanutlin]
How it was run: as §1

[5] = compound: COc1cc(Nc2ncc3c(n2)-c2ccc(Cl)cc2C(c2c(F)cccc2OC)=NC3)ccc1C(=O)O [alisertib]
How it was run: as §1

[6] = compound: COc1cc2nc(-c3cc(F)ccc3O)nc(N[C@@H]3CNC[C@H]3C(C)(C)O)c2cc1OC
How it was run: as §1

[7] = compound: COc1cc2ncnc(Nc3ccc(F)c(Cl)c3)c2cc1OCCCN1CCOCC1 [gefitinib]
How it was run: as §1

[8] = compound: COc1cccc2cc(-c3nc([C@H]4CC[C@H](C(=O)O)CC4)n4ncnc(N)c34)[nH]c12
How it was run: as §1

[9] = compound: CS(=O)(=O)CCNCc1ccc(-c2ccc3ncnc(Nc4ccc(OCc5cccc(F)c5)c(Cl)c4)c3c2)o1 [lapatinib]
How it was run: as §1

[10] = compound: CS(=O)(=O)N1CCN(Cc2cc3nc(-c4cccc5[nH]ncc45)nc(N4CCOCC4)c3s2)CC1 [pictilisib]
How it was run: as §1

CLN5 (UniProt O75503)
Sequence of UniProt O75503 (O75503 whole entry, looked up): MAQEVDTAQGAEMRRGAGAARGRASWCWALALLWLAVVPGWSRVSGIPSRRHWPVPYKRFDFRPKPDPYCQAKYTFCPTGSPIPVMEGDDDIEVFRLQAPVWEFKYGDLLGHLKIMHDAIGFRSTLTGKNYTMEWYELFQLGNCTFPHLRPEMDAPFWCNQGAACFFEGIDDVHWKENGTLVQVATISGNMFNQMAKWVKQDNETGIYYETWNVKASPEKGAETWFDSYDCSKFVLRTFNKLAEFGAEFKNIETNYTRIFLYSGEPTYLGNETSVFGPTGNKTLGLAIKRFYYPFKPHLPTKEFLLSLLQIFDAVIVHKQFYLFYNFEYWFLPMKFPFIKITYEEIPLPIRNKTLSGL
log2 fold change [1]: 0.021 | log2 fold change [2]: -0.385 | log2 fold change [3]: 0.075 | log2 fold change [4]: 0.049 | log2 fold change [5]: 0.265 | log2 fold change [6]: -0.65 | log2 fold change [7]: -0.341 | log2 fold change [8]: 0.27 | log2 fold change [9]: -0.028

CDK11B (UniProt P21127)
Sequence of UniProt P21127 (P21127 whole entry, looked up): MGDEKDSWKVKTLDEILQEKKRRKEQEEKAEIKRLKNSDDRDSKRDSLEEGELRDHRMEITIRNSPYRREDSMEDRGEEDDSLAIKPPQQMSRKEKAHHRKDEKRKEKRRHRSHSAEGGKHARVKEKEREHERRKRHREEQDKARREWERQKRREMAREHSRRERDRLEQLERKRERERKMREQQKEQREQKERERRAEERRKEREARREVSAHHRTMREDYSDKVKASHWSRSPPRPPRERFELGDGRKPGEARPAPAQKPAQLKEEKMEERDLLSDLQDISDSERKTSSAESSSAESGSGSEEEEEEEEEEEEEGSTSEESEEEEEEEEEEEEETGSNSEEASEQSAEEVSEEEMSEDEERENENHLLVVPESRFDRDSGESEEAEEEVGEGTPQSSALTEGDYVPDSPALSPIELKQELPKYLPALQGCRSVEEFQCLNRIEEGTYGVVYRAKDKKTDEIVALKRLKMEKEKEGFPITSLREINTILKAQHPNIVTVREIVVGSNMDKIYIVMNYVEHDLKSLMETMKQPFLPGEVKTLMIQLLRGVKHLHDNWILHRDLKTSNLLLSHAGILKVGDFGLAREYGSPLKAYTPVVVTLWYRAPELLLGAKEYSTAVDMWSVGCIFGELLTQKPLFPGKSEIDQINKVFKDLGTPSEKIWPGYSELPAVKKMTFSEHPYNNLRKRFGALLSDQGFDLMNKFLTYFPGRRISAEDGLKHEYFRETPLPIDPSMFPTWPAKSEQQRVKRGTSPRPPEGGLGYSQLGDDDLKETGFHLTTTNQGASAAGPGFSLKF
log2 fold change [1]: -0.253 | log2 fold change [2]: -0.009 | log2 fold change [3]: -0.046 | log2 fold change [4]: -0.094 | log2 fold change [5]: 0.011 | log2 fold change [6]: 0.151 | log2 fold change [7]: 0.095 | log2 fold change [8]: 0.097 | log2 fold change [9]: -0.069 | log2 fold change [10]: -0.057

CHAC2 (UniProt Q8WUX2)
Sequence of UniProt Q8WUX2 (Q8WUX2 whole entry, looked up): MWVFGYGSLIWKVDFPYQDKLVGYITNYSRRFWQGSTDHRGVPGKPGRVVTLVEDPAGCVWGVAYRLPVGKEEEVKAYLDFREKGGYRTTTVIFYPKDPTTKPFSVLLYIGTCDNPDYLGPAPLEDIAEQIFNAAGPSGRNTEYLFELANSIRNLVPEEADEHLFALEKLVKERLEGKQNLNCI
log2 fold change [1]: -0.007 | log2 fold change [2]: -0.032 | log2 fold change [3]: 0.066 | log2 fold change [4]: -0.019 | log2 fold change [5]: 0.026 | log2 fold change [6]: -0.061 | log2 fold change [7]: -0.03 | log2 fold change [8]: 0.06 | log2 fold change [9]: 0.029 | log2 fold change [10]: 0.077

CDC42SE1 (UniProt Q9NRR8)
Sequence of UniProt Q9NRR8 (Q9NRR8 whole entry, looked up): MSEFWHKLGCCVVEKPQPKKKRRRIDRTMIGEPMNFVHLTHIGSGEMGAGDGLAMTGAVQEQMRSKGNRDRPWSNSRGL
log2 fold change [1]: -0.011 | log2 fold change [2]: -0.049 | log2 fold change [3]: 0 | log2 fold change [4]: -0.093 | log2 fold change [5]: 0.003 | log2 fold change [6]: 0.036 | log2 fold change [7]: -0.025 | log2 fold change [8]: -0.168 | log2 fold change [9]: -0.088

CLCN3 isoform 2 (UniProt P51790)
log2 fold change [1]: 0.057 | log2 fold change [2]: -0.151 | log2 fold change [3]: -0.031 | log2 fold change [4]: -0.008 | log2 fold change [5]: 0.03 | log2 fold change [6]: -0.064 | log2 fold change [7]: -0.015 | log2 fold change [8]: 0.04 | log2 fold change [9]: 0.008

CHMP4B (UniProt Q9H444)
Sequence of UniProt Q9H444 (Q9H444 whole entry, looked up): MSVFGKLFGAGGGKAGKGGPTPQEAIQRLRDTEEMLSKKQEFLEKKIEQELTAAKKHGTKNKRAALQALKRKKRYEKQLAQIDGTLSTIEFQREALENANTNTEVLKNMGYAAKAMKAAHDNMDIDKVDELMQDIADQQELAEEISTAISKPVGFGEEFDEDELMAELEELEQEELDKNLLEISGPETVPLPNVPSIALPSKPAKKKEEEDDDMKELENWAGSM
log2 fold change [1]: -0.101 | log2 fold change [2]: -0.106 | log2 fold change [3]: -0.015 | log2 fold change [4]: 0.034 | log2 fold change [5]: -0.036 | log2 fold change [6]: 0.044 | log2 fold change [7]: -0.005 | log2 fold change [8]: 0.08 | log2 fold change [9]: -0.09 | log2 fold change [10]: -0.094

CLPP (UniProt Q16740)
Sequence of UniProt Q16740 (Q16740 whole entry, looked up): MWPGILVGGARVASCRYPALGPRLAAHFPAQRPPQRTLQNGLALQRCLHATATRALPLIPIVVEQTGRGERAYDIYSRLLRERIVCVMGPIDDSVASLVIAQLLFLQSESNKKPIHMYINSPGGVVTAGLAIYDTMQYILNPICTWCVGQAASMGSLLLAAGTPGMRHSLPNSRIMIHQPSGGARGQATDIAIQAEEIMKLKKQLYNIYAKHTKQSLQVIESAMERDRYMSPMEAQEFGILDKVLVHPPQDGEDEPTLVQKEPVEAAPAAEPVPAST
log2 fold change [1]: -0.03 | log2 fold change [2]: -0.017 | log2 fold change [3]: 0 | log2 fold change [4]: -0.038 | log2 fold change [5]: -0.091 | log2 fold change [6]: 0.011 | log2 fold change [7]: 0.01 | log2 fold change [8]: 0.021 | log2 fold change [9]: -0.034

CLTB (UniProt P09497)
Sequence of UniProt P09497 (P09497 whole entry, looked up): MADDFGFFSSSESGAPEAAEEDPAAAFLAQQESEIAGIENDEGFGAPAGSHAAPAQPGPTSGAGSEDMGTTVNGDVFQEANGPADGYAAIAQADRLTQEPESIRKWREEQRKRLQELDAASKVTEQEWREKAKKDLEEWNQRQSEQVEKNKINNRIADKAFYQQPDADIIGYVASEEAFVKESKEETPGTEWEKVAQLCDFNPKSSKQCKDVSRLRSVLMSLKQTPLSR
log2 fold change [1]: 0.263 (active) | log2 fold change [2]: -0.053 | log2 fold change [3]: -0.006 | log2 fold change [4]: -0.02 | log2 fold change [5]: -0.106 | log2 fold change [6]: 0 | log2 fold change [7]: 0.017 | log2 fold change [8]: 0.028 | log2 fold change [9]: -0.014

COX5A (UniProt P20674)
Sequence of UniProt P20674 (P20674 whole entry, looked up): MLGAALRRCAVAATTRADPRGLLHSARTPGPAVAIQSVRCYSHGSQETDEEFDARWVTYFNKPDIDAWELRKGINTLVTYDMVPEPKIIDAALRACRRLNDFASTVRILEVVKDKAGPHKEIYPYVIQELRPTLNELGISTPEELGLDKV
log2 fold change [1]: -0.1 | log2 fold change [2]: 0.015 | log2 fold change [3]: 0.054 | log2 fold change [4]: -0.012 | log2 fold change [5]: -0.13 | log2 fold change [6]: -0.092 | log2 fold change [7]: 0.067 | log2 fold change [8]: 0.084 | log2 fold change [9]: -0.108 | log2 fold change [10]: 0.108

CD151 (UniProt P48509)
Sequence of UniProt P48509 (P48509 whole entry, looked up): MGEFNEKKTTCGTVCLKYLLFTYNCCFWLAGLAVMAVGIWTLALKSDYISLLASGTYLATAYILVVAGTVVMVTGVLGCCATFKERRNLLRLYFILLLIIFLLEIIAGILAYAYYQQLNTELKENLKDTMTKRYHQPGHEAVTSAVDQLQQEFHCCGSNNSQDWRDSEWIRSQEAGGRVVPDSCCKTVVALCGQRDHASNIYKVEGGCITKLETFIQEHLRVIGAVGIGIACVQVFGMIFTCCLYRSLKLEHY
log2 fold change [1]: -0.045 | log2 fold change [2]: 0.108 | log2 fold change [3]: -0.048 | log2 fold change [4]: -0.12 | log2 fold change [5]: 0.075 | log2 fold change [6]: 0.111 | log2 fold change [7]: 0.001 | log2 fold change [8]: -0.024 | log2 fold change [9]: 0.012 | log2 fold change [10]: 0.116

CLINT1 isoform 3 (UniProt Q14677)
Sequence of UniProt Q14677 (Q14677 whole entry, looked up): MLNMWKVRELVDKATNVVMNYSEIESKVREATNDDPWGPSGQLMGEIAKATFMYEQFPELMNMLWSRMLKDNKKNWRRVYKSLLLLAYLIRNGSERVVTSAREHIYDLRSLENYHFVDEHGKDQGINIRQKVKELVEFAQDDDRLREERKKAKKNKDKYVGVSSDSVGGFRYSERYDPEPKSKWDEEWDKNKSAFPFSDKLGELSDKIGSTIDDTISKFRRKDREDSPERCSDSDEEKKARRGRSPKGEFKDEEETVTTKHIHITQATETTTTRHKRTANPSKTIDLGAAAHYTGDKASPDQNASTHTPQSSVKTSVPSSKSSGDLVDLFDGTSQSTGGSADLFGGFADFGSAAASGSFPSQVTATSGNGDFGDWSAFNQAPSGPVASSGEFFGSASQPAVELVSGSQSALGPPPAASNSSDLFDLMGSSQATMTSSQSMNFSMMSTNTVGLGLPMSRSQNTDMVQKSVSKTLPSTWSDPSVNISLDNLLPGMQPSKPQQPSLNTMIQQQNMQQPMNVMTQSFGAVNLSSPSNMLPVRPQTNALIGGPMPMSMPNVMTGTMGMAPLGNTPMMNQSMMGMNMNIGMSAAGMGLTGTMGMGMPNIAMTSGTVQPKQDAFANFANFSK
log2 fold change [1]: -0.159 | log2 fold change [2]: 0.155 | log2 fold change [3]: -0.031 | log2 fold change [4]: 0 | log2 fold change [5]: -0.105 | log2 fold change [6]: 0.074 | log2 fold change [7]: 0.148 | log2 fold change [8]: -0.041 | log2 fold change [9]: 0.014

CBX1 (UniProt P83916)
Sequence of UniProt P83916 (P83916 whole entry, looked up): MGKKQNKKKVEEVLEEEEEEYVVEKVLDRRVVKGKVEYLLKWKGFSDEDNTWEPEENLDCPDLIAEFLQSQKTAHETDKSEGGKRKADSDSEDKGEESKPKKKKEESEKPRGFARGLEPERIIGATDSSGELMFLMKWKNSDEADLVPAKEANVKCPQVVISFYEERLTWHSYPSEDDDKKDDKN
log2 fold change [1]: 0.41 (active) | log2 fold change [2]: -0.016 | log2 fold change [3]: 0.008 | log2 fold change [4]: 0.038 | log2 fold change [5]: -0.059 | log2 fold change [6]: -0.086 | log2 fold change [7]: 0.021 | log2 fold change [8]: 0.003 | log2 fold change [9]: 0.037 | log2 fold change [10]: -0.046

CDKN2AIP (UniProt Q9NXV6)
Sequence of UniProt Q9NXV6 (Q9NXV6 whole entry, looked up): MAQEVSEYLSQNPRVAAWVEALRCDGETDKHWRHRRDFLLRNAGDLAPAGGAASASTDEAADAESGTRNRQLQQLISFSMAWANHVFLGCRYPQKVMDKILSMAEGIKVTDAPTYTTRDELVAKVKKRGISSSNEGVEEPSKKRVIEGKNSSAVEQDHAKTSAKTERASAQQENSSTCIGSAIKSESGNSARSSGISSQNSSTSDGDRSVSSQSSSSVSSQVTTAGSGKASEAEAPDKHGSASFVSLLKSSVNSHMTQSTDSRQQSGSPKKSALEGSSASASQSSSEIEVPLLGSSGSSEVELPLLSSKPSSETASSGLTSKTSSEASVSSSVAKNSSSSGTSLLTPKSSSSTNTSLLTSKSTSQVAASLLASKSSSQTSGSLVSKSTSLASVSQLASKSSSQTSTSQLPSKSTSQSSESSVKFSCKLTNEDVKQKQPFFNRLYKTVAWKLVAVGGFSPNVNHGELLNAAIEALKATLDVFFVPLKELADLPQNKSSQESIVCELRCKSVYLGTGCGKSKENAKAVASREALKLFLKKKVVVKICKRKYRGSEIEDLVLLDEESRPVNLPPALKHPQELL
log2 fold change [1]: 0.059 | log2 fold change [2]: 0.024 | log2 fold change [3]: -0.029 | log2 fold change [4]: -0.033 | log2 fold change [5]: -0.091 | log2 fold change [6]: -0.007 | log2 fold change [7]: 0.038 | log2 fold change [8]: 0.054 | log2 fold change [9]: 0.042 | log2 fold change [10]: -0.025

CLPX (UniProt O76031)
Sequence of UniProt O76031 (O76031 whole entry, looked up): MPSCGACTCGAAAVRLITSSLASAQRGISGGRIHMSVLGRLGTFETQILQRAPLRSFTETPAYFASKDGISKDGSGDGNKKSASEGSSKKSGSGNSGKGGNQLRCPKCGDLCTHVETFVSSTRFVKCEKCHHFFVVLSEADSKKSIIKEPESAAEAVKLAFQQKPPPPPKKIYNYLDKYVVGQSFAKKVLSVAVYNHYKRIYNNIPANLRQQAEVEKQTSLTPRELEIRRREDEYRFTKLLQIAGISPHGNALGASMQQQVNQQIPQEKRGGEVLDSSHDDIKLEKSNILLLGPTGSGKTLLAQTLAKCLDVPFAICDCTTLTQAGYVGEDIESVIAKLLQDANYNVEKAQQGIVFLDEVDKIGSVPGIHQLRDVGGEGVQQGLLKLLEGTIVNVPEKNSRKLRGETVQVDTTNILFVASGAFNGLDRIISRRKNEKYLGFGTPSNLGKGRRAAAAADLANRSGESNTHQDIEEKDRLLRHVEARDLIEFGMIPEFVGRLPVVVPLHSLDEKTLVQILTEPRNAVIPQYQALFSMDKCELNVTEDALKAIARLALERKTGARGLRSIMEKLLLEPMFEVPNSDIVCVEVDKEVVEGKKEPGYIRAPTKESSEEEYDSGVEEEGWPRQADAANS
log2 fold change [1]: 0.077 | log2 fold change [2]: -0.07 | log2 fold change [3]: -0.052 | log2 fold change [4]: -0.007 | log2 fold change [5]: -0.026 | log2 fold change [6]: -0.017 | log2 fold change [7]: 0.019 | log2 fold change [8]: 0.021 | log2 fold change [9]: 0.014

COX7B (UniProt P24311)
Sequence of UniProt P24311 (P24311 whole entry, looked up): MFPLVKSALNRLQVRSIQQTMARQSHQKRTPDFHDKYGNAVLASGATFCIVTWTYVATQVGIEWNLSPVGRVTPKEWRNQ
log2 fold change [1]: 0.112 | log2 fold change [2]: 0.028 | log2 fold change [3]: -0.003 | log2 fold change [4]: -0.012 | log2 fold change [5]: 0.038 | log2 fold change [6]: -0.018 | log2 fold change [7]: 0.023 | log2 fold change [8]: 0.094 | log2 fold change [9]: -0.009 | log2 fold change [10]: -0.039
